Results: paper PMC4336329 (PLoS ONE, 2015)
The whole screen tested about 310,000 compounds, of which about 14,000 (4.5%) showed an effect of 50% or more. The effect is printed as a negative number. This excerpt belongs to a sample that is enriched for strong results.

Biological target: human ether-à-go-go-related gene (hERG) potassium channel (human, UniProt Q12809)
Experiment: primary screen, population patch clamp on CHO cells stably expressing hERG; higher = less effect of the substance
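Further: peak tail current of the secondary pulse compared with the same well before compound.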

human ether-à-go-go-related gene (hERG) potassium channel, sequence (Q12809 whole entry, looked up): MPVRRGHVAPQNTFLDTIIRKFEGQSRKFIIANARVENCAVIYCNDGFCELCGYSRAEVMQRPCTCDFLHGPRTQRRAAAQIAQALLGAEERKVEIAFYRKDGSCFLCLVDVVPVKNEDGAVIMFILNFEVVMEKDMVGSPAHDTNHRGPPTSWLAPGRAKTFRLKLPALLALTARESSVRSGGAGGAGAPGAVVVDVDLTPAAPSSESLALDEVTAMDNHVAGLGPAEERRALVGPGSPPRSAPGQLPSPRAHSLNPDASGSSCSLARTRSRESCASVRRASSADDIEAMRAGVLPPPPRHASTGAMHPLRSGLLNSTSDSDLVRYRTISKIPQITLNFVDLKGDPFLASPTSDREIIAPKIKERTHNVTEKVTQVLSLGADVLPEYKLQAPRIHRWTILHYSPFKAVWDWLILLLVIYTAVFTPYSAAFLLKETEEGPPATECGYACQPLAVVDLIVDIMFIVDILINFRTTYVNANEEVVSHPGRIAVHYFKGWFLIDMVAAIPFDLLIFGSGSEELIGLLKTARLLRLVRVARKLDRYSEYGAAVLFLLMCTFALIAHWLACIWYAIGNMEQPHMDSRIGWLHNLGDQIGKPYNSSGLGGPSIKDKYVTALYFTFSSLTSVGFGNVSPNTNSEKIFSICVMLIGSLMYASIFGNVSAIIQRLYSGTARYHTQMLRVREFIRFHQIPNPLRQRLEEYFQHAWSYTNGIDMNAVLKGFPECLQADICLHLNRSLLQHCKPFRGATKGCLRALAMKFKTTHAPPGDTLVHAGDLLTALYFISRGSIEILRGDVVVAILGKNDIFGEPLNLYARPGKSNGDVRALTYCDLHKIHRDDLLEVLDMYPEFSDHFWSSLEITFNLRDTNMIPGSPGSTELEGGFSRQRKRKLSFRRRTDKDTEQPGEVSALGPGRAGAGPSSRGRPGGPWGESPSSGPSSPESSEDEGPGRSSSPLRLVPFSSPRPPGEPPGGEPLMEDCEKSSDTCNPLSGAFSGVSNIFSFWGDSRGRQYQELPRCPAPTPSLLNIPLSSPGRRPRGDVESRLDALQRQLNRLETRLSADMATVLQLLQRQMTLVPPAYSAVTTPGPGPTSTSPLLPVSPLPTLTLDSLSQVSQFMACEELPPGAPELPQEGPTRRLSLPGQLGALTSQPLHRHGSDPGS

| Structure (SMILES) | hERG current change (%, negative = inhibition) at 10uM [%] |
| --- | --- |
| CCN1CCN(CCCNC(=O)c2ccc3c(c2)N(Cc2ccccc2)CCS3)CC1 | -39.3 |
| Nc1nc2ccccc2n1/N=C/c1ccc([N+](=O)[O-])s1 | -1.38 |
| O=C(COc1ccc2ccccc2c1)N1CCN(C2CCN(Cc3ccccc3)CC2)CC1 | -77.7 |
| CCCCNC(=O)c1cc2ccccc2s1 | 10.8 |
| Cc1ccc(SC[C@H](Cc2ccccc2)N2CCN(CCc3ccccc3)CCC2=O)cc1 | -17.9 |
| c1ccc2c(NC3C4CC5CC(C4)CC3C5)nc(N3CCOCC3)nc2c1 (stereo not shown) | -35.1 |
| Cc1csc(NC(=O)CSc2nncn2C)n1 | 19 |
| COc1ccccc1C(=O)NCCSCc1ccccc1Cl | -15.4 |
| Clc1nccnc1N/N=C/c1ccc(Br)cc1 | -50.3 |
| CCOc1ccc(C2C(C#N)=C(N)N3C(=C2C#N)Sc2ccccc23)cc1 (stereo not shown) | 9.5 |
| FC(F)(F)c1ccccc1CNCc1ccc2c(c1)OCO2 | 0.962 |
| CCOC(=O)C1(CCCc2ccccc2)CCN(C(=O)C(C)n2cncn2)CC1 (stereo not shown) | -29 |
| Cc1ccc(-c2cc([C@H]3[C@@H]4C=CCC[C@@]4(C)C(=O)N3Cc3ccccc3)ccc2F)cc1 | 8.75 |
| COc1ccccc1NC(=O)C1CCCN(c2nc(C)cc(C)n2)C1 (stereo not shown) | -10 |
| CCOc1ccc(OCC(=O)N2CCC3(CC2)CC(=O)c2ccccc2O3)cc1 | -94.6 |
| COc1cccc(CN2CCN(C(=O)c3cccs3)CC2)c1OC | -4.33 |
| O=C(C1CC(=O)N(c2ccc(F)cc2)C1)N1CCCCC1 (stereo not shown) | -0.378 |
| O=C(N/N=C/c1cc([N+](=O)[O-])ccc1O)C12CC3CC(CC(C3)C1)C2 | 8.39 |
| O=C(c1ccc(Br)o1)N1CCN(CCc2ccncc2)CC1 | -69.8 |
| Cc1cc(=O)n2nc(N3CCC(C(=O)NCCc4ccc(Cl)cc4)CC3)sc2n1 | -54.5 |
| CCN1CCN(c2ccc(NC(=O)c3ccc(F)cc3)cc2Cl)CC1 | -75.6 |
| O=C(/C=C\c1cccs1)N1CCN(Cc2ccc3c(c2)OCO3)CC1 | -57.8 |
| O=C(NCc1nnc(SCC(=O)N2CCCC2)o1)c1ccco1 | -7.2 |

| Structure (SMILES) | hERG current change (%, negative = inhibition) at 10uM [%] |
| --- | --- |
| O=C(ON=C1CCN(c2ccc([N+](=O)[O-])cc2)CC1)c1ccccc1 | -47.5 |
| C/C(=N/NC(=O)CNC(=O)c1ccco1)c1ccc(Cl)cc1 | -1.47 |
| O=c1c2ccccc2nc(SCc2cc(F)cc3c2OCOC3)n1Cc1ccco1 | -2.26 |
| CC(C)(C)[C@H]1CCC(=O)N([C@H](CSc2ccc(Br)cc2)Cc2ccccc2)CC1 | 4.84 |
| Fc1ccc(NC(=S)NCc2cccnc2)cc1 | 13.1 |
| O=C(c1ccco1)N1CCN(C(=O)c2ccc(CS(=O)c3ccc(F)cc3)o2)CC1 (stereo not shown) | 11.8 |
| COCCCn1c(SCC(=O)Nc2cccc(C(=O)OC)c2)nnc1-c1ccncc1 | -15.8 |
| CCn1c(SCC(=O)NCc2ccc3c(c2)OCO3)nnc1-c1cccs1 | -23.1 |
| O=C(NCCCn1ccnc1)/C(=C\c1cccs1)NC(=O)c1ccco1 | -45.1 |
| CCCCn1c(=O)[nH]c(=O)c2c1nc(-c1ccc(-c3ccc(F)cc3)o1)n2C | -55 |
| CC1CCCC(C)N1C(=C(Cl)Cl)C(=C1SCCS1)[N+](=O)[O-] (stereo not shown) | 16.7 |
| CCc1nn(CCCC(=O)Nc2ccc(C)c(C)c2)c(=O)c2cc3occc3n12 | 4.15 |
| O=C(c1cc([N+](=O)[O-])ccc1N1CCOCC1)N1CCOCC1 | 18.1 |
| NC(=O)CSc1oc(-c2cccs2)nc1S(=O)(=O)c1ccccc1 | -15.5 |
| CN(C)C(=O)CSc1nnc([C@H](Cc2ccccc2)NC(=O)OC(C)(C)C)o1 | 5.98 |
| N/C(=N\OC(=O)c1ccccc1[N+](=O)[O-])c1cccnc1 | -2.9 |
| O=C(NC1CC1)C1=C[C@H](c2ccccc2)C[C@H](OCc2ccc(CO)cc2)O1 | -19.9 |
| O=C(O)c1ccc(NC(=O)C(c2ccccc2)c2ccccc2)cc1 | 14.3 |
| CCOc1ccc(S(=O)(=O)/N=C(\N)c2ccccc2)cc1 | -7.03 |
| COCCCNC(=O)CCc1nc2cccnc2n1Cc1ccc(OC)cc1 | 10.8 |
| Cc1ccc(C)c(OCc2cc(C(=O)NC3CCN(Cc4ccccc4)CC3)no2)c1 | -41.1 |
| CS(=O)(=O)c1cccc(C(=O)Nc2ccc(-c3nc4ccccc4[nH]3)cc2)c1 | 11.5 |
| CN(CC(=O)Nc1ccc(F)cc1)C(=O)c1cc(-c2ccco2)nc2ccccc12 | -32.5 |

| Structure (SMILES) | hERG current change (%, negative = inhibition) at 10uM [%] |
| --- | --- |
| CCOC(=S)N/C(=N\S(C)(=O)=O)c1ccccc1 | -2.92 |
| O=[N+]([O-])c1ccc(S(=O)(=O)CC(CN2CCOCC2)N2CCOCC2)cc1 (stereo not shown) | -1.68 |
| Cc1cc(NC(=O)c2cccs2)ncc1NC(=O)C(C)(C)C | 9.59 |
| CCOC(=O)c1c(C)n(-c2ccc(OC)cc2)c2ccc(O)c(CN(C)C)c12.Cl | -74.2 |
| COc1ccc(S(=O)(=O)N2CCOCC2)c(C)c1C | 5.99 |
| CCN1C(N(C)CCc2cccs2)=N[C@@H](c2ccccc2)C(C(=O)OC)=C1C | -53.8 |
| CCOC(=O)C1(CCOc2ccccc2)CCN(Cc2ccc(C)o2)CC1 | -75 |
| Cc1cccc(CN2CCC(C(=O)Nc3ccc(Oc4cccnc4)cc3)CC2)c1 | -14 |
| COC(=O)c1ccccc1NC(=O)Cn1nc2n(C)c3ccccc3n2c(=O)c1=O | -3.54 |
| CS(=O)(=O)N1N=C(c2cccs2)CC1c1ccccc1 (stereo not shown) | -11.3 |
| CCn1c(=O)cc(OCC(=O)NCCCN2CC(C)CC(C)C2)c2ccccc21 (stereo not shown) | -12.5 |
| O=C(Nc1ccc(Br)cc1)C1CCN(C(=O)c2ccc(F)cc2)CC1 | -61.9 |
| OCC1CCN(Cc2cn(Cc3ccccc3)nc2-c2cc3ccccc3o2)CC1 | -67 |
| CCn1cc2nc(SCC(=O)Nc3ccccc3F)n(Cc3ccccc3)c(=O)c2n1 | -70.6 |
| COc1cc(C#N)ccc1OCC(=O)NCCC1=CCCCC1 | -13.2 |
| O=C(NCc1ccco1)/C(=C/c1cccnc1)NC(=O)c1cccc(Br)c1 | -59.6 |
| COc1ccc(-n2c(Cc3ccccc3)nc3ccccc3c2=O)cc1 | -92.8 |
| CCn1c2ccccc2c2cc(CN3CCN(Cc4cc(OC)ccc4O)CC3)ccc21.O=C(O)C(=O)O | 7.15 |
| Cc1ccc2sc(N(CCCN(C)C)C(=O)c3ccc(Br)s3)nc2c1C.Cl | -71.7 |
| COc1ccc(-c2nn(CCC#N)cc2C(=O)Nc2cccc(C(=O)O)c2)cc1OC | 20.9 |
| O=C(CCC1CCN(C(=O)c2ccccc2Cl)CC1)NCc1ccc(F)cc1 | -18.9 |
| CC(=O)Nc1ccc(S(=O)(=O)NCCc2ccc(F)cc2)cc1 | -10.7 |
| COc1ccc(C(=O)NC(Nc2ccc(C)cc2)C(Cl)(Cl)Cl)cc1 (stereo not shown) | -0.867 |

| Structure (SMILES) | hERG current change (%, negative = inhibition) at 10uM [%] |
| --- | --- |
| O=P(c1ccccc1)(c1ccccc1)C(c1ccco1)N1CCOCC1 (stereo not shown) | 9.93 |
| Cc1csc(C2=C(O)CN(CCc3ccccc3)C2=N)n1 | 1.95 |
| O=C(CN1CCCCC1)Nc1ccccc1-c1ccccc1 | -9.07 |
| Cc1ccc(N=C(NO)c2nonc2N)cc1 | 10.1 |
| CCCC(=O)Nc1sc(C)c(C)c1C#N | 2.9 |
| CSc1nnc2c(n1)OC=Nc1ccc(Br)cc1-2 | -11.7 |
| O=C(Oc1c(-c2ccccc2)c(=O)n2c3c(cccc13)CC2)c1ccccc1 | -9.09 |
| CCC(C)(C)n1nnnc1C(c1ccc(C)cc1)N1CCN(C(=O)c2ccco2)CC1 (stereo not shown) | -45.8 |
| COC(=O)/C(C#N)=C/c1c(Oc2cccc(C)c2C)nc2ccccn2c1=O | -12.6 |
| CCOC(=O)N1CCC(N2C(=O)c3ccccc3C2Nc2ccccc2C)CC1 (stereo not shown) | -46.5 |
| O=C(CCn1nnc2ccccc21)N1CCC(O)(c2cccc(F)c2)CC1 | 4.12 |
| CNC(=S)N1CCN(c2nc(-c3ccc(Cl)cc3)cs2)CC1 | 14.7 |
| CC(NC(=O)COC(=O)CCNC(=O)c1ccco1)C12CC3CC(CC(C3)C1)C2 (stereo not shown) | 0.656 |
| COc1ccc(NC(=O)Cn2nnc3ccccc32)c([N+](=O)[O-])c1 | 9.14 |
| COC(=O)c1ccc(CN2C(=O)NC3(CCCCC3C)C2=O)o1 (stereo not shown) | -11.4 |
| CC(C)CN(C(=O)CSc1n[nH]c(-c2cccs2)n1)C1CCS(=O)(=O)C1 (stereo not shown) | -2.69 |
| CC(=O)Nc1ccc2nc(SCC(=O)N3CCOCC3)sc2c1 | 18.9 |
| Cc1ccc(CC(=O)N2CCN(S(=O)(=O)c3ccccc3)CC2)cc1C | -55.5 |
| CCOc1ccc(N2CC(C(=O)Nc3ccccc3C(=O)NC3CC3)CC2=O)cc1 (stereo not shown) | -76.7 |
| Cc1ccc(-c2nnc3n2N=C(c2ccccc2)CS3)cc1 | 3.15 |
| CCCOc1ccc(C(O)(CCC)CCN2CCCCC2)cc1 (stereo not shown) | -56.1 |
| CCCCn1c(-c2csc(CCC)c2)n[nH]c1=S | 14.8 |
